AI-2 QS mod – Vibrio harveyi AI-2 quorum sensing modulation. Vibrio harveyi JMH597 AI-2 luminescence/OD600 ratio, 9 h; hits give low values; strain lacks LuxN and CqsS sensors; 0 = neutral-control median. activity change, % at 7.5 µM. 300,000 compounds, 0.4% hits. AID 2094; in the data active means activity change below about -75%, passing the limit was not always enough; inconclusive means no clear call, values can overlap the other calls;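 further: luminescence divided by OD600 gain over 9 h not by final OD600 alone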
Platelet DG rel – platelet dense granule release activity; human platelet-rich plasma, SFLLRN dense granule ATP release, luminescence; inhibition, %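 (compounds screened at 7.5 µM in platelet-rich plasma)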; 300,000 compounds, 0.22% hits; AID 1663;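 active means mean replicate score, as percent of positive control, at or above 50; inconclusive means mean below 50 but at least one replicate at or above 50; inactive means mean and every replicate below 50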
CHT block – inhibits the human high affinity choline transporter | Q9GZV3 | CHT-expressing cells, membrane potential dye, choline response; hits give low values | AID 488975 | B-score at 10 µM | 310,000 compounds, 0.86% hits;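 active means B-score over 3 SD under the library average, and starting fluorescence ratio not unusually high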;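 further: choline stimulus applied at its EC90 after an EC20 pre-addition; B-score computed on integrated fluorescence ratio after choline addition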
CHT PAM – human CHT allosteric activation; B-score at 10 µM; 310,000 compounds, 0.49% hits; AID 488977; Q9GZV3; CHT-expressing cells, membrane potential dye, choline EC20; hits give high values; LV-AA mutant CHT in HEK293 cells;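 active means initial fluorescence not abnormally high and integrated response B-score, plate-corrected, over 3 SD above library mean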
HIF act – HIF pathway transcriptional activation. U2OS HRE-luciferase reporter, luminescence; normalized: DMSO 0%, desferrioxamine 100%. activation, % at 7.5 µM (by protocol). 300,000 compounds, 0.32% hits;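 active means mean activation of at least 10% of the iron chelator positive control signal, with at least half of replicates also reaching 10%; inconclusive means mean and replicate majority disagree about reaching 10%; inactive means mean and most replicates under 10%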
VLA-4 inh – inhibition in a human VLA-4 binding assay | P13612 | VLA-4 expressing cells, ligand binding flow cytometry | inhibition, % (about 7 µM as worked out from the volumes in the protocol) | 330,000 compounds, 0.2% hits | AID 2557; in the data active means inhibition above about 50%
Target sequence (P13612 whole entry, looked up): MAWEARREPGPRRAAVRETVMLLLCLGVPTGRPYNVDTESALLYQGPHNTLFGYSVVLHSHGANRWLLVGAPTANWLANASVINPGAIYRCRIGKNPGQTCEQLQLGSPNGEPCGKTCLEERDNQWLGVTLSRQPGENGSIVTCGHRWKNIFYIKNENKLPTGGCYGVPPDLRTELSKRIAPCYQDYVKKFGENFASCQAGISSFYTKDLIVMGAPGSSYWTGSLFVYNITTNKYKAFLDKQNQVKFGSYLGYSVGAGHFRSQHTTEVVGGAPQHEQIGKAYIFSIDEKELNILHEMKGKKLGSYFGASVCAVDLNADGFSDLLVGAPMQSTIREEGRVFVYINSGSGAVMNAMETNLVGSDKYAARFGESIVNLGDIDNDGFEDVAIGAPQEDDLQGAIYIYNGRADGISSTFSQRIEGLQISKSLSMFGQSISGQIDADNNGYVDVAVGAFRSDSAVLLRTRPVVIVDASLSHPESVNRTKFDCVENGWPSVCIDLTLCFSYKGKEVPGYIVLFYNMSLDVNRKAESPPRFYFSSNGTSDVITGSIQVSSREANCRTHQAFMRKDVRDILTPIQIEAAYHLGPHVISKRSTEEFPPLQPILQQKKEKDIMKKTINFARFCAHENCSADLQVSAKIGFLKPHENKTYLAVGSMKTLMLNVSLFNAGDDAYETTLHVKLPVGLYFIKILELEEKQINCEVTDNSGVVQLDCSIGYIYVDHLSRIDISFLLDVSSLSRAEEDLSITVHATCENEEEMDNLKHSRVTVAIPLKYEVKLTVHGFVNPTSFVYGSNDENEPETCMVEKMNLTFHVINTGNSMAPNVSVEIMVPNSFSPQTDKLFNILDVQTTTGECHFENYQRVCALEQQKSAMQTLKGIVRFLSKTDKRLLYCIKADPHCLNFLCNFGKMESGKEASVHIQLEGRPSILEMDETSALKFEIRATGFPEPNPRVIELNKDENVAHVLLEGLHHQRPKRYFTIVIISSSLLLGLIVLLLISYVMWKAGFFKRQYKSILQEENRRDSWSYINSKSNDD
JMH597 growth rt – retest: blocks Vibrio harveyi JMH597 growth. 750 compounds, 1% hits. growth inhibition, % at 7.5 µM. shares compounds with AI-2 QS mod. OD600 absorbance, 9 h; lacks LuxN and CqsS sensors;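 active means every replicate shows growth inhibition above 50%; inconclusive means at least half, but not all, replicates pass that cutoff; inactive means fewer than half of replicates pass it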
BB721 const-QS lum – retest counter-screen: lowers luminescence of constitutive-QS Vibrio harveyi BB721; shares compounds with AI-2 QS mod; 9 h; inhibition, % at 7.5 µM; 750 compounds, 95% hits;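 active means inhibition above about 80% in every replicate, not just on average, limit read from the data; inconclusive means at least half of replicates past the limit, but not all; inactive means fewer than half of replicates past the limit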
BB721 growth – retest: inhibitors of Vibrio harveyi BB721 growth. shares compounds with AI-2 QS mod. OD600 absorbance, 9 h. growth inhibition, % at 7.5 µM. 750 compounds, 3% hits. AID 2728;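 active means every replicate shows growth inhibition above 50%; inconclusive means at least half but not all replicates above 50% inhibition; inactive means under half of replicates above 50% inhibition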
JMH597 AI-2 mod – Vibrio harveyi AI-2 signaling luminescence modulation – JMH597 strain, confirmation. Vibrio harveyi JMH597 AI-2 quorum sensing luminescence, 9 h; luxN and CqsS knockout, AI-2 only. 750 compounds, 97% hits. shares compounds with AI-2 QS mod. inhibition, % at 7.5 µM;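 active means every replicate shows more than 75% inhibition of signal versus neutral control wells; inconclusive means half to three quarters of replicates exceed 75% inhibition; inactive means fewer than half of replicates exceed 75% inhibition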
The depositor's hits bear a star; i = inactive; ? = inconclusive; / = no result shown. Shown are actives, neighbours in structure and some others; about 2.2% of the full set was active somewhere.

SMILES	AI-2 QS mod	Platelet DG rel	CHT block	CHT PAM	HIF act	VLA-4 inh	others
Cc1ccc(S(=O)(=O)N/N=C/c2cccc([N+](=O)[O-])c2)cc1	49	9	i	i	0	-8
Cc1cccc(NC(=O)CN2C(=O)NC(Cc3ccccc3)C2=O)c1 (centres undefined)	?	-41	i	i	0	-1	JMH597 growth rt=-15;BB721 const-QS lum=85*;BB721 growth=-22;JMH597 AI-2 mod=89*
CN1CC(=O)N(CC(=O)Nc2cc(Cl)cc(Cl)c2)C1=O	-94*	-3	i	i	0	15	JMH597 growth rt=-10;BB721 const-QS lum=98*;BB721 growth=17;JMH597 AI-2 mod=99*
O=C(COC(=O)c1ccc2ncsc2c1)Nc1cc([N+](=O)[O-])ccc1Cl	/	/	/	/	/	12
CC[C@@]1(C(=O)OC)N[C@H](CN(C)S(=O)(=O)c2ccc(OC(F)(F)F)cc2)[C@@H]2C(=O)N(C)C(=O)[C@@H]21	/	/	/	/	/	-5
Cn1[nH]c(CSc2ccc(Cl)cc2)cc1=O	4	9	i	i	0	-4
Cc1occc1C(=O)NNC(=O)Nc1ccc(Cl)c(Cl)c1	-86*	-2	i	i	0	7	JMH597 growth rt=16;BB721 const-QS lum=93*;BB721 growth=5;JMH597 AI-2 mod=94*
C=CCn1c(SCC(=O)NCc2ccco2)nnc1C1CCCCC1	20	3	i	i	-9	-2
CCCC1(c2ccccc2)NC(=O)N(CC(=O)Nc2cc(OC)cc(OC)c2)C1=O (centres undefined)	-81*	-6	i	i	0	-3	JMH597 growth rt=7;BB721 const-QS lum=?;BB721 growth=-5;JMH597 AI-2 mod=85*
Cc1ccc(CCNC(=O)c2cccc(NC3=NC4CS(=O)(=O)CC4S3)c2)cc1 (centres undefined)	18	-1	i	i	0	20
N#Cc1cccc(NC(=O)CN2C(=O)NC(Cc3ccccc3)C2=O)c1 (centres undefined)	-84*	-1	i	i	0	4	JMH597 growth rt=0;BB721 const-QS lum=89*;BB721 growth=4;JMH597 AI-2 mod=93*
CCCOC(=O)c1ccc(NS(=O)(=O)c2cccs2)cc1	-86*	-4	i	i	-1	4	JMH597 growth rt=16;BB721 const-QS lum=89*;BB721 growth=-22;JMH597 AI-2 mod=99*
COc1ccc([C@@H]2CC=C(C(=O)O)[C@H](c3ccccc3)N2S(=O)(=O)c2ccc(C)cc2)cc1OC	/	/	i	i	/	22
CCOCCCN(C)C1CCN(C(=O)c2oc3ccccc3c2NC(=O)Cc2ccc(F)cc2)CC1	15	23	i	i	1	-5
O=C1COc2ccc(C(=O)COC(=O)Cc3ccccc3F)cc2N1	-83*	16	i	i	0	34	JMH597 growth rt=3;BB721 const-QS lum=88*;BB721 growth=0;JMH597 AI-2 mod=91*
O=C(COC(=O)c1ccc(Cl)s1)c1cc2ccccc2o1	-95*	-1	i	i	0	-8	JMH597 growth rt=21;BB721 const-QS lum=99*;BB721 growth=29;JMH597 AI-2 mod=99*
CC(=O)Nc1ccc(NC(=O)CS(=O)(=O)c2cn(CC(=O)N3CCC(C)CC3)c3ccccc23)cc1	23	-1	i	i	0	7
COc1cc(NC(=O)Cn2ncc(Cl)c(Cl)c2=O)c(C)cc1[N+](=O)[O-]	-80*	-2	/	/	-5	/	JMH597 growth rt=4;BB721 const-QS lum=93*;BB721 growth=3;JMH597 AI-2 mod=94*
O=C(NCc1ccccc1)c1cc2ccccc2o1	-86*	-8	i	i	1	7	JMH597 growth rt=-11;BB721 const-QS lum=94*;BB721 growth=-4;JMH597 AI-2 mod=95*
Cc1cc(S(=O)(=O)Nc2ccc(N3CCOCC3)cc2)ccc1Br	43	-4	i	i	-2	13
O=C(CNC(=O)c1ccncc1)N/N=C/c1ccc(Br)cc1	?	0	i	i	0	4	JMH597 growth rt=3;BB721 const-QS lum=95*;BB721 growth=10;JMH597 AI-2 mod=94*
Cc1cccc(N2CCN(C(=O)c3ccc4nc(N5CCCCC5)sc4c3)CC2)c1C	23	2	i	i	2	2
C=C(C)C(=O)Nc1cccc(C2=NOC3(C2)C[C@H](C(N)=O)N(C(=O)c2ccccc2C(=O)c2ccccc2)C3)c1 (some centres undefined)	10	2	i	i	0	33
CCN1C(=O)Nc2cccc3cccc1c23	20	59*	i	i	1	-4
COc1cccc(C(C(=O)NCC2CCCO2)N(C(=O)Cn2nnc3ccccc32)c2ccccc2C(C)=O)c1OC (centres undefined)	9	-5	i	i	0	6
SMILES	AI-2 QS mod	Platelet DG rel	CHT block	CHT PAM	HIF act	VLA-4 inh	others
O=C(NCc1cccs1)C(=O)c1c[nH]c2ccccc12	-92*	5	i	i	1	6	JMH597 growth rt=20;BB721 const-QS lum=97*;BB721 growth=-1;JMH597 AI-2 mod=98*
O=C(NCCc1ccco1)c1cc(COc2cccc(C(F)(F)F)c2)on1	-84*	5	i	i	0	-7	JMH597 growth rt=31;BB721 const-QS lum=82*;BB721 growth=-195;JMH597 AI-2 mod=92*
COC(=O)c1cccc(NC(=S)NCc2ccc(Cl)cc2)c1	-83*	2	i	i	0	7	JMH597 growth rt=-24;BB721 const-QS lum=90*;BB721 growth=3;JMH597 AI-2 mod=92*
FC(F)(F)c1ccccc1CNCc1ccc2c(c1)OCO2	6	8	i	i	-1	19
COc1ccccc1/C=C\C=N\n1c(C2CCCCC2)n[nH]c1=S	?	0	i	i	0	5	JMH597 growth rt=24;BB721 const-QS lum=94*;BB721 growth=24;JMH597 AI-2 mod=97*
CCN(CC)S(=O)(=O)c1ccc(Oc2cccc(C(C)=O)c2)nc1	-85*	-3	i	i	0	13	JMH597 growth rt=2;BB721 const-QS lum=95*;BB721 growth=-8;JMH597 AI-2 mod=96*
COc1cccc(NC(=O)CN2C(=O)NC(c3ccccc3)(c3ccccc3)C2=O)c1	-93*	13	i	i	0	17	JMH597 growth rt=8;BB721 const-QS lum=93*;BB721 growth=10;JMH597 AI-2 mod=97*
CC(C)(C)c1cc(OC(=O)c2ccccc2F)ccc1O	-86*	-10	i	i	1	11	JMH597 growth rt=8;BB721 const-QS lum=97*;BB721 growth=26;JMH597 AI-2 mod=97*
O=C1c2ccccc2C(=O)N1CCC#Cc1ccc2cc(CCCO)oc(=O)c2c1	/	/	/	/	/	13
Cc1ccc(C(=O)c2ccc([N+](=O)[O-])cc2)cc1	13	-1	i	i	0	6
CC(C)(C)c1ccc(SCCc2cccnc2)cc1	17	11	i	i	3	10
Cc1nn(Cc2ccc(Cl)cc2)c(C)c1NC(=O)c1c(-c2ccccc2)noc1C	-80*	-3	i	i	0	7	JMH597 growth rt=1;BB721 const-QS lum=93*;BB721 growth=-8;JMH597 AI-2 mod=94*
CC(C)c1ccccc1NC(=O)Cn1c(/C=C/c2ccccc2)nc2ccccc21	-2	2	i	i	-2	6
CCCn1c(SCCN2CCOCC2)nc2c1c(=O)n(C)c(=O)n2C	11	5	i	i	-2	3
Nc1ncnc2c1nc(N1CCCCC1)n2[C@@H]1O[C@H](CO)[C@@H](O)[C@H]1O	/	/	/	/	/	0
Cn1c(-c2cnn(-c3ccccc3)c2N)n[nH]c1=S	11	61*	i	i	0	12
COc1ccc(CC(=O)O/N=C(\N)c2ccc(C)cc2)cc1	-89*	2	i	i	1	-8	JMH597 growth rt=-35;BB721 const-QS lum=96*;BB721 growth=-56;JMH597 AI-2 mod=97*
Cc1ccc(OCC(=O)Nc2ccc(S(=O)(=O)N3CCCC3)cc2)cc1	?	11	i	i	0	21	JMH597 growth rt=46;BB721 const-QS lum=92*;BB721 growth=29;JMH597 AI-2 mod=99*
COC(=O)c1cccc(NC(=O)CN2C(=O)c3ccccc3C2=O)c1	-97*	11	i	i	1	0	JMH597 growth rt=0;BB721 const-QS lum=100*;BB721 growth=-5;JMH597 AI-2 mod=100*
